# Measurements as given in PubChem BioAssay.
# Several values for one entry are separate records, joined by “and”; a condition that tells them apart may be missing. Equal values may be shown once. Activity calls are given as the source filed them. Unless noted, how the calls were made is not given here.
# Key:
# [1] = compounds altering circadian rhythm period length – cell-based, LOPAC library, luminescence reporter (AID 2774); conditions: circadian reporter cells, at 7 µM, actives lie on both sides;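 further: values are relative to mean of DMSO wells on each plate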
# [2] = test system: Hepatitis C virus NS3 helicase; experiment: blockers of NS3h binding to ssDNA – biochemical, fluorescence polarization, LOPAC1280 library, primary screen (AID 687035; in the data active means inhibition above about 37%); conditions: Purified HCV NS3 helicase, Cy5-dT15 ssDNA binding fluorescence polarization; stronger effect = higher value; concentration not given here
# [3] = compounds altering Cy5-DNA-NS3h complex signal – biochemical, LOPAC1280, artefact control for HCV NS3 helicase inhibitor project (AID 687037); conditions: Cy5-DNA-NS3h complex fluorescence interference counterscreen
# [4] = viability loss with induced miR-34 in A549 – imaging, A549 dox-inducible miR-34, nuclei and caspase counts, primary screen (AID 1347080;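 active means compounds whose cell count with miR-34 switched on is under 0.7 times the count with it off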); conditions: A549 miR-34 inducible, Hoechst nuclei count, 48 h
# [5] = chitosan synthesis blockers in C. neoformans – flow cytometry, Cibacron Brilliant Red staining (AID 1347148); conditions: Cryptococcus neoformans chitosan, stronger effect = lower value; at 10 µM unless noted;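 further: compound exposure lasted three days at 37 degrees C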
# [6] = blockers of cellular phospholipid synthesis – cell-based, LOPAC library, screen 4, primary screen (AID 1347384); conditions: animal cells, phospholipid biosynthesis inhibition screen; at 10 µM
# [7] = galactose survival enhancers in mitochondrial complex I cybrids – cell-based, galactose medium, ATP luminescence, primary screen (AID 1645843;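 active means z-score of at least 1.8 in each of two replicates, scored against plate mean and spread of sample wells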;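 further: positive z means more ATP and so rescue of galactose-driven cybrid death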); conditions: complex I mutant cybrid cells, 72 h, stronger effect = higher value
# [8] = compounds altering viability of human ES cells (AID 493140); conditions: human embryonic stem cell survival screen; stronger effect = higher value;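 further: cells exposed to compounds for four days before counting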
# [9] = P. berghei load reduction in hepatocytes – cell-based, HepG2, luciferase luminescence, HepG2 viability, primary screen (AID 624349; in the data active means parasite load remaining mostly below about 12%, no sharp cut-off; inactive means mostly above about 10%;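 further: 100% = mean of DMSO negative control wells on the same plate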); conditions: P. berghei liver stage in HepG2, luciferase luminescence, concentration not given here; parasite load remaining: stronger effect = lower value; viability: measured here: HepG2 viability without parasites
# [10] = MELAS cybrid and Rieske KO viability enhancers – cell-based, MELAS cybrids, Rieske KO mouse fibroblasts, CellTiter-Glo, primary screen (AID 1508586;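 active means mean z-score across replicates of 1.96 or higher in either the MELAS or the Rieske mutant cell line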;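 further: z relative to plate mean and SD of compound and empty wells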); conditions: low glucose
# [11] = compounds altering HSF1 focus formation in cells – imaging, Selleck Cancer Library (AID 1347162; in the data active means plate-normalised HSF1 focus index below about 0.46); conditions: human cells, HSF1 nuclear foci imaging, at 10 µM; SSMD: measured here: HSF1 foci SSMD mean; cell count: measured here: cell number; plate-normalised HSF1 focus index: stronger effect = lower value
# [12] = stronger effect = lower value, cell number ratio, induced over uninduced
# [13] = measured here: relative caspase fold change +Dox/-Dox
# [14] = measured here: total cells with miR-34 induction, stronger effect = lower value
# [15] = measured here: total cells without miR-34 induction
# [16] = MELAS cybrid survival, CellTiter-Glo 48 h, stronger effect = higher value
# [17] = Rieske KO mouse fibroblast survival, CellTiter-Glo 72 h
smiles,measurement,setting,value
CCCCCC[C@@H]([C@@H](C)O)n1cnc2c(N)ncnc21,period change,[1],0.15 h (inactive)
same,inhibition,[2],-4% (inactive)
same,fluorescence ratio (interference),[3],1 (inactive)
same,fold change,[4]; [12],0.934 (inactive) and 0.834 (inactive)
same,fold change,[4]; [13],0.993 and 0.703
same,cell count,[4]; [14],8420 and 3190
same,cell count,[4]; [15],9020 and 3820
same,fold fluorescence,[5],5.1 [at 180.3 µM] (inactive)
same,outcome,[6],inactive
same,z-score,[7],-0.69 (inactive)
COc1cc2ncc(-c3ccccc3)nc2cc1OC,survival,[8],66.2 (inactive)
same,parasite load remaining,[9],37% (inactive)
same,viability,[9],96.9%
same,fold change,[4]; [12],0.803 (inactive) and 0.84 (inactive)
same,fold change,[4]; [13],1.43 and 0.498
same,cell count,[4]; [14],3060 and 6730
same,cell count,[4]; [15],3820 and 8010
same,fold fluorescence,[5],6 [at 187.8 µM] (inactive)
same,z-score,[10]; [16],0.0666 (inactive)
same,z-score,[10]; [17],1.44
O=C1C(Nc2ccccc2)=CC(=O)c2ncccc21,fold change,[4]; [12],0.735 (inactive) and 0.883 (inactive)
same,fold change,[4]; [13],1.99 and 0.965
same,cell count,[4]; [14],1070 and 904
same,cell count,[4]; [15],1450 and 1020
same,fold fluorescence,[5],7.9 [at 199.8 µM] (inactive)
O=C1O/C(=C/Br)CC[C@@H]1c1cccc2ccccc12,fold change,[4]; [12],0.956 (inactive)
same,fold change,[4]; [13],0.986
same,cell count,[4]; [14],5530
same,cell count,[4]; [15],5790
CCCCCCCC/C=C\CCCCCCCC(=O)OC[C@H](CO)OC(C)=O,survival,[8],98.6 (inactive)
same,fold change,[4]; [12],0.972 (inactive) and 0.952 (inactive)
same,fold change,[4]; [13],0.87 and 0.868
same,cell count,[4]; [14],6120 and 5660
same,cell count,[4]; [15],6290 and 5950
same,fold fluorescence,[5],5.82 (inactive)
CC(C)NC[C@H](O)c1ccc(O)c(O)c1,period change,[1],0.03 h (inactive)
same,parasite load remaining,[9],71.3% (inactive)
same,viability,[9],68.4%
same,inhibition,[2],3% (inactive) and -5% (inactive)
same,fluorescence ratio (interference),[3],1 (inactive) and 0.9 (inactive)
same,fold change,[4]; [12],1.16 (inactive) and 1.1 (inactive) and 0.953 (inactive)
same,fold change,[4]; [13],0.694 and 0.901 and 0.646
same,cell count,[4]; [14],9390 and 11000 and 9560
same,cell count,[4]; [15],8130 and 10100 and 10000
same,outcome,[6],inactive
same,z-score,[10]; [16],-0.508 (inactive)
same,z-score,[10]; [17],-0.956
same,z-score,[7],-1.02 (inactive) and -1.29 (inactive)
C#CCCCCCCCCCCCCCCCC(=O)O,survival,[8],96.8 (inactive)
same,fold change,[4]; [12],0.987 (inactive) and 1.06 (inactive)
same,fold change,[4]; [13],1.49 and 0.91
same,cell count,[4]; [14],5840 and 5920
same,cell count,[4]; [15],5920 and 5580
same,fold fluorescence,[5],5.76 (inactive)
CCc1cncnc1N1CCN(Cc2nc3ccc(C(F)(F)F)cc3[nH]2)CC1,fold change,[4]; [12],0.998 (inactive) and 0.92 (inactive)
same,fold change,[4]; [13],1.49 and 0.523
same,cell count,[4]; [14],6670 and 5920
same,cell count,[4]; [15],6690 and 6430
same,SSMD,[11],2.94
same,cell count,[11],7470
same,plate-normalised HSF1 focus index,[11],1.18 (inactive)
same,outcome,[6],inactive
same,z-score,[10]; [16],0.232 (inactive)
same,z-score,[10]; [17],0.0669
same,z-score,[7],-1.37 (inactive)
COC(=O)C1=C(C)NC(C)=C(C(=O)OC2CCCN(Cc3ccccc3)C2)C1c1cccc([N+](=O)[O-])c1 (centres undefined),fold change,[4]; [12],1.82 (inactive) and 1.04 (inactive)
same,fold change,[4]; [13],0.615 and 0.533
same,cell count,[4]; [14],3920 and 6890
same,cell count,[4]; [15],2160 and 6660
same,outcome,[6],inactive
same,z-score,[10]; [16],-0.438 (inactive)
same,z-score,[10]; [17],-0.0848
same,z-score,[7],-1.88 (inactive)
CO[C@H]1C[C@@H]2CC[C@@H](C)[C@@](O)(O2)C(=O)C(=O)N2CCCC[C@H]2C(=O)O[C@H]([C@H](C)C[C@@H]2CC[C@@H](O)[C@H](OC)C2)CC(=O)[C@H](C)/C=C(\C)[C@@H](O)[C@@H](OC)C(=O)[C@H](C)C[C@H](C)/C=C/C=C/C=C/1C,parasite load remaining,[9],55.9% (inactive)
same,viability,[9],106%
same,fold change,[4]; [12],0.856 (inactive) and 0.953 (inactive)
same,fold change,[4]; [13],1.35 and 1.11
same,cell count,[4]; [14],3240 and 7080
same,cell count,[4]; [15],3790 and 7430
same,SSMD,[11],1.27
same,cell count,[11],7610
same,plate-normalised HSF1 focus index,[11],1.08 (inactive)
same,z-score,[10]; [16],-0.0487 (inactive)
same,z-score,[10]; [17],0.674
same,z-score,[7],2.58 (active)
CCCCC[C@H](O)/C=C/C1=C(C/C=C\CCCC(=O)O)C(=O)CC1,survival,[8],130 (inactive)
same,fold change,[4]; [12],0.969 (inactive) and 0.886 (inactive)
same,fold change,[4]; [13],1.57 and 1.52
same,cell count,[4]; [14],6100 and 5600
same,cell count,[4]; [15],6300 and 6320
same,fold fluorescence,[5],3.98 (inactive)
CC(C)(C)NCC(O)COc1nsnc1N1CCOCC1 (centres undefined),period change,[1],-0.09 h (inactive)
same,inhibition,[2],-2% (inactive)
same,fluorescence ratio (interference),[3],1 (inactive)
same,fold change,[4]; [12],0.926 (inactive) and 0.855 (inactive)
same,fold change,[4]; [13],1.26 and 0.99
same,cell count,[4]; [14],9690 and 8250
same,cell count,[4]; [15],10500 and 9640
same,outcome,[6],inactive
same,z-score,[10]; [16],-0.232 (inactive)
same,z-score,[10]; [17],-0.152
same,z-score,[7],0.22 (inactive)
O=C(O)CCC/C=C\CC1C2CCC(O2)C1CNNC(=O)Nc1ccccc1 (centres undefined),survival,[8],88.6 (inactive)
same,fold change,[4]; [12],0.964 (inactive) and 0.895 (inactive)
same,fold change,[4]; [13],1.45 and 1.09
same,cell count,[4]; [14],5700 and 5510
same,cell count,[4]; [15],5910 and 6160
same,fold fluorescence,[5],4.39 (inactive)
CCCCC[C@H](O)/C=C/[C@H]1C=CC(=O)[C@@H]1CCCCCCC(=O)O,survival,[8],103 (inactive)
same,fold change,[4]; [12],0.912 (inactive) and 0.844 (inactive)
same,fold change,[4]; [13],1.4 and 1.79
same,cell count,[4]; [14],5980 and 4550
same,cell count,[4]; [15],6560 and 5390
same,fold fluorescence,[5],4.35 (inactive)
O=C(O)CNC(=O)C(CS)Cc1ccccc1 (centres undefined),period change,[1],-0.18 h (inactive)
same,survival,[8],4.92 (inactive)
same,parasite load remaining,[9],144% (inactive) and 78.5% (inactive)
same,viability,[9],103% and 75.5%
same,inhibition,[2],0% (inactive)
same,fluorescence ratio (interference),[3],1 (inactive)
same,fold change,[4]; [12],0.968 (inactive) and 0.835 (inactive) and 1 (inactive)
same,fold change,[4]; [13],1.08 and 1.52 and 1.29
same,cell count,[4]; [14],9910 and 8670 and 5950
same,cell count,[4]; [15],10200 and 10400 and 5920
same,outcome,[6],inactive
same,z-score,[10]; [16],-0.922 (inactive)
same,z-score,[10]; [17],0.154
same,z-score,[7],0.48 (inactive)
CCCCCCCC/C=C\C/C=C\C/C=C\CCCC(=O)O,survival,[8],69.8 (inactive)
same,fold change,[4]; [12],0.997 (inactive) and 0.986 (inactive)
same,fold change,[4]; [13],1.14 and 0.749
same,cell count,[4]; [14],6200 and 5590
same,cell count,[4]; [15],6220 and 5670
same,fold fluorescence,[5],4.51 (inactive)
CC(C)=CCC/C(C)=C/CC/C(C)=C/CSCC(=O)O,survival,[8],89.7 (inactive)
same,fold change,[4]; [12],0.964 (inactive) and 0.982 (inactive)
same,fold change,[4]; [13],1.23 and 1.52
same,cell count,[4]; [14],5900
same,cell count,[4]; [15],6120 and 6010
same,fold fluorescence,[5],2.64 (inactive)
CC/C=C\C/C=C\C/C=C\C/C=C\C/C=C\CCCCCC(=O)O,survival,[8],78 (inactive)
same,fold change,[4]; [12],0.983 (inactive) and 0.953 (inactive)
same,fold change,[4]; [13],0.972 and 0.777
same,cell count,[4]; [14],5080 and 5820
same,cell count,[4]; [15],5170 and 6110
same,fold fluorescence,[5],5.56 (inactive)
CC(=O)N[C@@H](CSC/C=C(\C)CC/C=C(\C)CCC=C(C)C)C(=O)O,survival,[8],97.2 (inactive)
same,fold change,[4]; [12],0.899 (inactive) and 1.06 (inactive)
same,fold change,[4]; [13],1.4 and 1.04
same,cell count,[4]; [14],5730 and 5900
same,cell count,[4]; [15],6380 and 5570
same,fold fluorescence,[5],5 [at 136 µM] (inactive)
CCCCCCCCCCCCC/C=C/[C@@H](O)[C@@H](N)CO,survival,[8],98.4 (inactive) and 83.2 (inactive)
same,fold change,[4]; [12],0.985 (inactive) and 0.945 (inactive)
same,fold change,[4]; [13],1.13 and 1.49
same,cell count,[4]; [14],6200 and 6060
same,cell count,[4]; [15],6290 and 6410
same,fold fluorescence,[5],8.01 (inactive)
CCCCC/C=C\C/C=C\C/C=C\CCCCCCC(=O)O,survival,[8],92.4 (inactive)
same,fold change,[4]; [12],1.02 (inactive) and 1.05 (inactive)
same,fold change,[4]; [13],1.28 and 1.4
same,cell count,[4]; [14],5830 and 6270
same,cell count,[4]; [15],5710 and 6000
same,fold fluorescence,[5],4.94 (inactive)
